Source: PubChem BioAssay (NCI)
The panel holds about 83,000 compounds, 20% with a hit somewhere; the sample as a whole holds those more often.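 Compound tested at a single concentration for 48 hours in 96-well plates; a percent growth value below 10 was scored as active.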 Activity calls are given as the source filed them.

Experiments:
Assay in all cases: NCI-60 one-dose screen, 48 h (100 = growth as untreated, 0 = no growth, -100 = all killed)
Conditions in all cases: 10 µM unless noted
HCT-15 colon = tested on: HCT-15 colon
HT29 colon = tested on: HT29 colon
SNB-75 CNS = tested on: SNB-75 CNS
SNB-19 CNS = tested on: SNB-19 CNS
U251 CNS = tested on: U251 CNS
PC-3 prostate = tested on: PC-3 prostate
SK-MEL-5 melanoma = tested on: SK-MEL-5 melanoma
UACC-62 melanoma = tested on: UACC-62 melanoma
LOX IMVI melanoma = tested on: LOX IMVI melanoma
SK-MEL-28 melanoma = tested on: SK-MEL-28 melanoma

Measured: growth

O=C1C2=C(CCN(Cc3ccccc3)C2)N2CCN=C2N1Cc1ccc(C(F)(F)F)cc1
inactive: HCT-15 colon 13% | HT29 colon 31% | SNB-75 CNS 38.1% | SNB-19 CNS 27.7% | U251 CNS 21.8% | PC-3 prostate 20.3% | SK-MEL-5 melanoma 14.2% | UACC-62 melanoma 18.4% | LOX IMVI melanoma 29.2% | SK-MEL-28 melanoma 47.1%

COc1ccc(-c2nnc(-c3ccc4c(c3)nc(-c3ccccc3)n4C3CCCCC3)o2)cc1
inactive: HCT-15 colon 41.9% | HT29 colon 34.9% | SNB-75 CNS 98.7% | SNB-19 CNS 86% | U251 CNS 71.3% | PC-3 prostate 18.5% | SK-MEL-5 melanoma 24.9% | UACC-62 melanoma 43.7% | LOX IMVI melanoma 36.9% | SK-MEL-28 melanoma 88.5%

Cc1ccc(NSc2ccccc2[N+](=O)[O-])cc1
inactive: HCT-15 colon 27% | SNB-75 CNS 10.1% | SNB-19 CNS 38.1% | U251 CNS 21.1% | PC-3 prostate 18% | SK-MEL-5 melanoma 13.6% | UACC-62 melanoma 28.6% | LOX IMVI melanoma 35% | SK-MEL-28 melanoma 63.7%
active: HT29 colon 5.05%

CCOC(=O)C(O)C(O)(c1ccccc1)c1ccccc1 (stereo not given)
inactive: HCT-15 colon 98% | HT29 colon 99.7% | SNB-75 CNS 89.7% | SNB-19 CNS 114% | U251 CNS 97.3% | PC-3 prostate 96.8% | SK-MEL-5 melanoma 97.6% | UACC-62 melanoma 98.5% | LOX IMVI melanoma 102% | SK-MEL-28 melanoma 95.8%

Cc1nc(C)c(-c2nn3c(-c4cccc(F)c4)nnc3s2)s1
inactive: HCT-15 colon 101% | HT29 colon 86.6% | SNB-75 CNS 113% | SNB-19 CNS 93.6% | U251 CNS 93.5% | PC-3 prostate 89.3% | SK-MEL-5 melanoma 92.8% | UACC-62 melanoma 96% | LOX IMVI melanoma 99.9% | SK-MEL-28 melanoma 119%

C/C(=N\NC(N)=S)c1nc2ccc(Cl)cc2[nH]1
inactive: HCT-15 colon 35.7% | HT29 colon 32.8% | SNB-75 CNS 43.6% | SNB-19 CNS 57.6% | U251 CNS 49.9% | PC-3 prostate 52.3% | SK-MEL-5 melanoma 45.3% | UACC-62 melanoma 36.7% | LOX IMVI melanoma 43.7% | SK-MEL-28 melanoma 68.7%

CN(C)CCOC(=O)Nc1ccc(Cl)cc1
inactive: HCT-15 colon 108% | HT29 colon 82.7% | SNB-75 CNS 96.3% | SNB-19 CNS 106% | U251 CNS 101% | PC-3 prostate 65.4% | SK-MEL-5 melanoma 99% | UACC-62 melanoma 97.2% | LOX IMVI melanoma 101% | SK-MEL-28 melanoma 115%

CCOC(=O)C(=CNc1ccccc1[N+](=O)[O-])C(=O)OCC
inactive: HCT-15 colon 108% | HT29 colon 92.6% | SNB-75 CNS 97% | SNB-19 CNS 91.2% | U251 CNS 92.6% | PC-3 prostate 95.7% | SK-MEL-5 melanoma 86.4% | UACC-62 melanoma 84.4% | LOX IMVI melanoma 99.9% | SK-MEL-28 melanoma 102%

C=C(C)[C@@H]1CC[C@]2(C(=O)NCC(=O)O)CC[C@]3(C)[C@H](CC[C@@H]4[C@@]5(C)Cc6c([nH]c7ccccc67)C(C)(C)[C@@H]5CC[C@]43C)[C@@H]12
inactive: HCT-15 colon 77.5% | HT29 colon 88.2% | SNB-75 CNS 64.2% | SNB-19 CNS 71.2% | U251 CNS 61.8% | PC-3 prostate 72.6% | SK-MEL-5 melanoma 103% | UACC-62 melanoma 79.7% | LOX IMVI melanoma 99.1% | SK-MEL-28 melanoma 92.7%

N#Cc1cccc(-c2nc3ccccn3c2NCCN2CCOCC2)c1
inactive: HCT-15 colon 105% | HT29 colon 92.8% | SNB-75 CNS 71.1% | SNB-19 CNS 100% | U251 CNS 98.2% | PC-3 prostate 89.5% | SK-MEL-5 melanoma 104% | UACC-62 melanoma 95.5% | LOX IMVI melanoma 92.5% | SK-MEL-28 melanoma 107%

CCCNCC(=O)Nc1ccc(C(=O)OC(C)(C)CC)cc1
inactive: HCT-15 colon 106% | HT29 colon 79.4% | SNB-75 CNS 104% | SNB-19 CNS 99.7% | U251 CNS 100% | PC-3 prostate 75.8% | SK-MEL-5 melanoma 98.2% | UACC-62 melanoma 96.3% | LOX IMVI melanoma 100% | SK-MEL-28 melanoma 112%

CCN(CC)c1ccc(Nc2ccc(CC(=O)c3ccccc3)cc2)cc1
inactive: HCT-15 colon 88.7% | HT29 colon 75.8% | SNB-75 CNS 91.1% | SNB-19 CNS 80.8% | U251 CNS 56.2% | PC-3 prostate 39.9% | SK-MEL-5 melanoma 79.9% | UACC-62 melanoma 78.5% | LOX IMVI melanoma 91.3% | SK-MEL-28 melanoma 98.5%

O=C1CSC(c2ccccc2)N1c1ccccc1 (stereo not given)
inactive: HCT-15 colon 98.9% | HT29 colon 116% | SNB-75 CNS 99.5% | SNB-19 CNS 99.1% | U251 CNS 102% | PC-3 prostate 91.4% | SK-MEL-5 melanoma 98.1% | UACC-62 melanoma 103% | LOX IMVI melanoma 97.7% | SK-MEL-28 melanoma 106%

CCCN1CCN(c2ccc3nc(-c4ccc5nc(-c6cc(OC)c(OC)c(OC)c6)[nH]c5c4)[nH]c3c2)CC1
inactive: HCT-15 colon 99.5% | HT29 colon 58% | SNB-75 CNS 43.6% | SNB-19 CNS 69.8% | U251 CNS 66.3% | PC-3 prostate 70.7% | SK-MEL-5 melanoma 41.3% | UACC-62 melanoma 35.8% | LOX IMVI melanoma 67.3% | SK-MEL-28 melanoma 57.8%

O=C1NC(=S)S/C1=C\N1N=C(c2ccc(Cl)cc2)CC1c1ccc(F)cc1 (stereo not given)
inactive: HCT-15 colon 78.5% | HT29 colon 85.5% | SNB-75 CNS 76.1% | SNB-19 CNS 81.7% | U251 CNS 68.7% | PC-3 prostate 81.6% | SK-MEL-5 melanoma 77.8% | UACC-62 melanoma 73.6% | LOX IMVI melanoma 80.6% | SK-MEL-28 melanoma 103%

CCOc1cccnc1/C=N/NC(N)=S
inactive: HCT-15 colon 40.2% | HT29 colon 56.7% | SNB-75 CNS 68.7% | SNB-19 CNS 69.4% | U251 CNS 36.1% | PC-3 prostate 37.3% | SK-MEL-5 melanoma 55.4% | UACC-62 melanoma 50.6% | LOX IMVI melanoma 35.9% | SK-MEL-28 melanoma 76.1%

Nc1ccn(C2OC(F)(CO)C(O)C2F)c(=O)n1 (stereo not given)
inactive: HCT-15 colon 63.1% | HT29 colon 48.3% | SNB-75 CNS 68.3% | SNB-19 CNS 36.8% | U251 CNS 29.8% | PC-3 prostate 50.1% | SK-MEL-5 melanoma 47.4% | UACC-62 melanoma 49.3% | LOX IMVI melanoma 73.1% | SK-MEL-28 melanoma 74.3%

Cc1nc(Nc2cccc(NC(=O)Nc3ccc(Cl)cc3)c2)c2ccccc2n1
inactive: HCT-15 colon 77% | HT29 colon 80.8% | SNB-75 CNS 85.3% | SNB-19 CNS 99.9% | U251 CNS 91.9% | PC-3 prostate 77.9% | SK-MEL-5 melanoma 91.5% | UACC-62 melanoma 76.4% | LOX IMVI melanoma 88.7% | SK-MEL-28 melanoma 102%

C=C(C=O)C1CCC2(C(=O)O)CCC3(C)C(CCC4C5(C)CCC(O)C(C)(C)C5CCC43C)C12 (stereo not given)
inactive: SNB-75 CNS 47.1% | SNB-19 CNS 66.3% | PC-3 prostate 20.4%
active: HCT-15 colon -15.1% | HT29 colon 3.49% | U251 CNS 6.78% | SK-MEL-5 melanoma -96.9% | UACC-62 melanoma -84.2% | LOX IMVI melanoma -74.1% | SK-MEL-28 melanoma -30.8%

CCOC(=O)c1sc2ccc(NCc3nc[nH]c3C)cc2c1NC(=O)c1cc(OC)c(OC)c(OC)c1
inactive: HCT-15 colon 92.7% | HT29 colon 88.9% | SNB-75 CNS 92.8% | SNB-19 CNS 93% | U251 CNS 92.3% | PC-3 prostate 85% | SK-MEL-5 melanoma 96.9% | UACC-62 melanoma 92.9% | LOX IMVI melanoma 67.9% | SK-MEL-28 melanoma 83%

CCCCCCCCn1cc(C2=C(c3coc4ccc(OC)cc34)C(=O)NC2=O)c2ccccc21
inactive: HCT-15 colon 97.4% | HT29 colon 99.3% | SNB-75 CNS 84.8% | SNB-19 CNS 108% | U251 CNS 97.2% | PC-3 prostate 107% | SK-MEL-5 melanoma 99.2% | UACC-62 melanoma 96.2% | LOX IMVI melanoma 61.2% | SK-MEL-28 melanoma 101%

CSc1nc2sc3cc(Cl)ccc3n2c(=N)c1C#N
inactive: HCT-15 colon 94.7% | HT29 colon 33% | SNB-75 CNS 26% | SNB-19 CNS 81.8% | U251 CNS 89.4% | PC-3 prostate 66.4% | SK-MEL-5 melanoma 45.2% | UACC-62 melanoma 59.4% | LOX IMVI melanoma 86.8% | SK-MEL-28 melanoma 41.9%

O=C(CC12CC3CC(CC(C3)C1)C2)NCCOCCOCCOCCNC(=O)c1cc2c(o1)C(=O)c1ccccc1C2=O
active: HCT-15 colon -78.5% | HT29 colon 1.17% | SNB-75 CNS -98.9% | SNB-19 CNS -0.887% | U251 CNS -19.6% | SK-MEL-5 melanoma -98.4% | UACC-62 melanoma -94.6% | LOX IMVI melanoma -52.4% | SK-MEL-28 melanoma -58.5%
inactive: PC-3 prostate 13.1%

Cc1ccc(S(=O)(=O)Nc2sccc2-c2nc(-c3ccccc3)no2)cc1
inactive: HCT-15 colon 97.9% | HT29 colon 100% | SNB-75 CNS 84.4% | SNB-19 CNS 94.4% | U251 CNS 93.9% | PC-3 prostate 86.4% | SK-MEL-5 melanoma 98.6% | UACC-62 melanoma 79.1% | LOX IMVI melanoma 91% | SK-MEL-28 melanoma 92.9%

CC(C)n1nc(C#Cc2cccc(NC(=O)c3cccc(C(F)(F)F)c3)c2)c2c(N)ncnc21
active: HCT-15 colon -3.07% | HT29 colon -11.7% | SNB-75 CNS -66.2% | SNB-19 CNS 5.79% | U251 CNS 2.84% | SK-MEL-5 melanoma -61.4% | UACC-62 melanoma -56.1% | LOX IMVI melanoma -91.8% | SK-MEL-28 melanoma -27.9%
inactive: PC-3 prostate 16.4%

CCOC(=O)c1c2c(c(C)n1C)-c1nn(Cc3ccc(OC)cc3)cc1CC2
inactive: HCT-15 colon 83.9% | HT29 colon 79.1% | SNB-75 CNS 103% | SNB-19 CNS 95.2% | U251 CNS 96.4% | PC-3 prostate 66.3% | SK-MEL-5 melanoma 69.6% | UACC-62 melanoma 68.9% | LOX IMVI melanoma 84.5% | SK-MEL-28 melanoma 119%

O=C(CC1Sc2ccccc2NC1=O)NNc1ccc(F)cc1 (stereo not given)
inactive: HCT-15 colon 60.5% | HT29 colon 98.5% | SNB-75 CNS 73.3% | SNB-19 CNS 84.5% | U251 CNS 85.2% | PC-3 prostate 52.5% | SK-MEL-5 melanoma 106% | UACC-62 melanoma 40% | LOX IMVI melanoma 18.5% | SK-MEL-28 melanoma 123%

CO[C@H]1/C=C/O[C@@]2(C)Oc3c(C)c(O)c4c(c3C2=O)C(=O)C(/C=N/N(c2ccccc2)c2ccccc2)=C(NC(=O)/C(C)=C\C=C\[C@H](C)[C@H](O)[C@@H](C)[C@@H](O)[C@@H](C)[C@H](OC(C)=O)[C@@H]1C)C4=O
active: HCT-15 colon -20.3% | HT29 colon -12.7% | U251 CNS -72.7% | PC-3 prostate -2.79% | SK-MEL-5 melanoma -88.2% | UACC-62 melanoma -71.1% | LOX IMVI melanoma -81.1% | SK-MEL-28 melanoma -58.3%
inactive: SNB-75 CNS 19.6% | SNB-19 CNS 19.1%
